From PubChem BioAssay (NCI)
About 79,000 compounds went through this panel and 15% of them were active in at least one assay; those are over-represented in the sample as a whole. The source made the active and inactive calls. Cut-off read from the data, not from the text of the source: active = growth inhibition above about 70%; inactive = the rest.

Legend:
[1] = NCI Yeast Anticancer Drug Screen. Data for the rad50 strain (AID 155);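 note: 0% = growth of vehicle-only cultures of the same strain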; details: S. cerevisiae rad50 strain growth inhibition, active compounds read high
Procedure, shortened: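 A DNA repair-deficient yeast mutant serves as the test organism; compound-induced growth inhibition is calculated against vehicle-treated cells.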

[2] = NCI Yeast Anticancer Drug Screen. Data for the mec2-1 strain (AID 157); details: S. cerevisiae mec2-1 strain, active compounds read high
Procedure, shortened: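 Strain: mec2-1 (DNA repair/cell cycle alteration). Compound exposure, then growth measured; inhibition expressed relative to vehicle.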

[3] = NCI Yeast Anticancer Drug Screen. Data for the sgs1 mgt1 strain (AID 161);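 note: 0% = growth of cultures given vehicle only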; details: S. cerevisiae sgs1 mgt1 strain, active compounds read high
Procedure, shortened: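 Genetically altered yeast, compound exposure, growth inhibition relative to vehicle.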

[4] = NCI Yeast Anticancer Drug Screen. Data for the cln2 rad14 strain (AID 165);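 note: 0% = growth equal to vehicle treated cultures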; details: S. cerevisiae cln2 rad14 strain, active compounds read high
Procedure, shortened: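 Compounds are applied to the cln2 rad14 yeast strain, and growth is then compared with that of vehicle-treated cultures to give inhibition.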

[5] = NCI Yeast Anticancer Drug Screen. Data for the bub3 strain (AID 167); details: S. cerevisiae bub3 mutant strain, active compounds read high
Procedure, shortened: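 Inhibition values come from growth of compound-treated mutant yeast normalised to vehicle-treated controls.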

[6] = NCI Yeast Anticancer Drug Screen. Data for the mlh1 rad18 strain (AID 175); details: S. cerevisiae mlh1 rad18 strain growth inhibition, active compounds read high
Procedure, shortened: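 Read-out is yeast growth inhibition, calculated against vehicle-only controls. The compound was applied to a strain engineered with DNA damage repair alterations.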

[7] = at 5.0 µM (retest, dose inferred, filed as 0.5)
[8] = at 50.0 µM (retest, dose inferred, filed as 5.0)

Measured: growth inhibition

CC(c1ccccc1)N1O[C@]12CC[C@@]1(C)C(CCCC13OCCO3)C2 (some centres not stated)
inactive: [3]; [7] 36%
active: [1]; [7] 88% | [1]; [8] 97% | [1]; at 50.0 µM 92% | [2]; [7] 97% | [2]; [8] 99% | [2]; at 50.0 µM 94% | [3]; [8] 97% | [3]; at 50.0 µM 92.2% | [4]; [7] 95% | [4]; [8] 98% | [4]; at 50.0 µM 91.2% | [5]; [7] 94% | [5]; [8] 98% | [5]; at 50.0 µM 91% | [6]; [7] 93% | [6]; [8] 97% | [6]; at 50.0 µM 91.5%

Nc1ccccc1O.O.O=C(O)C1[O][Sb][O]C1C(=O)O (configuration not stated)
inactive: [1]; [7] 19% | [1]; [8] 33% | [1]; at 50.0 µM 55.5% | [2]; [7] 26% | [2]; [8] 23% | [2]; at 50.0 µM 53.5% | [3]; [7] 12% | [3]; [8] 25% | [3]; at 50.0 µM 27.2% | [4]; [7] 10% | [4]; [8] 20% | [4]; at 50.0 µM 33.3% | [5]; [7] 37% | [5]; [8] 61% | [6]; [7] 37% | [6]; [8] 55% | [6]; at 50.0 µM 59.4%
active: [5]; at 50.0 µM 82.4%

CC(=O)NC1=C(N(CCCl)CCCl)C(=O)c2ccccc2C1=O
active: [1]; [8] 98% | [1]; at 50.0 µM 99% | [2]; [8] 98% | [2]; at 50.0 µM 98.2% | [3]; [8] 99% | [3]; at 50.0 µM 98.2% | [4]; [8] 96% | [4]; at 50.0 µM 96.2% | [5]; [8] 97% | [5]; at 50.0 µM 99% | [6]; [8] 98% | [6]; at 50.0 µM 98.9%
inactive: [1]; [7] 20% | [2]; [7] 12% | [3]; [7] 18% | [4]; [7] -4% | [5]; [7] 23% | [6]; [7] 18%

[C-]#[O+].[C-]#[O+].[Mo].c1ccc([PH+](CC[PH+](c2ccccc2)c2ccccc2)c2ccccc2)cc1.c1ccc([PH+](CC[PH+](c2ccccc2)c2ccccc2)c2ccccc2)cc1
inactive: [1]; [7] 0% | [1]; [8] 65% | [1]; at 50.0 µM 2% | [2]; [7] 2% | [2]; [8] 52% | [2]; at 50.0 µM 59.3% | [3]; [7] -1% | [3]; [8] 41% | [3]; at 50.0 µM 1.3% | [4]; [7] -2% | [4]; at 50.0 µM 2.55% | [5]; [7] 0% | [5]; at 50.0 µM -1.85% | [6]; [7] 4% | [6]; at 50.0 µM -0.8%
active: [4]; [8] 71% | [5]; [8] 76% | [6]; [8] 80%

CC1=C(O)C(=O)C=C2C1=CC=C1[C@@]2(C)CC[C@@]2(C)[C@@H]3C[C@](C)(C(=O)O)CC[C@]3(C)CC[C@]12C
inactive: [1]; [7] 65%
active: [1]; [8] 96% | [1]; at 50.0 µM 90% | [2]; [7] 74% | [2]; [8] 98% | [2]; at 50.0 µM 93.5% | [3]; [7] 83% | [3]; [8] 99% | [3]; at 50.0 µM 93.6% | [4]; [7] 92% | [4]; [8] 98% | [4]; at 50.0 µM 91% | [5]; [7] 95% | [5]; [8] 99% | [5]; at 50.0 µM 92.5% | [6]; [7] 74% | [6]; [8] 97% | [6]; at 50.0 µM 84%

Clc1ccc2c(c1)C(c1ccccc1Cl)=NCC(SCCN1CCOCC1)=N2
inactive: [1]; [7] 56% | [2]; [7] 29% | [3]; [7] 63% | [4]; [7] 45% | [5]; [7] 48% | [6]; [7] 52%
active: [1]; [8] 94% | [1]; at 50.0 µM 96.8% | [2]; [8] 92% | [2]; at 50.0 µM 93.6% | [3]; [8] 98% | [3]; at 50.0 µM 89.7% | [4]; [8] 81% | [4]; at 50.0 µM 82% | [5]; [8] 93% | [5]; at 50.0 µM 95.6% | [6]; [8] 95% | [6]; at 50.0 µM 91.5%

ClCCN(CCCl)CCN1c2ccc3ccccc3c2Sc2ccc3ccccc3c21
active: [3]; at 50.0 µM 85% | [5]; [8] 79%
inactive: [1]; [7] -3% | [1]; [8] 2% | [1]; at 50.0 µM 32.7% | [2]; [7] 0% | [2]; [8] 37% | [2]; at 50.0 µM 16.5% | [3]; [7] -13% | [3]; [8] 61% | [4]; [7] 2% | [4]; [8] 1% | [4]; at 50.0 µM -19.2% | [5]; [7] 1% | [5]; at 50.0 µM 20.8% | [6]; [7] -1% | [6]; [8] 53% | [6]; at 50.0 µM 67.9%

NCCNCCN1CC1
inactive: [1]; [7] -2% | [1]; [8] 0% | [1]; at 50.0 µM 64.9% | [2]; [7] 1% | [2]; [8] 1% | [2]; at 50.0 µM 0.35% | [3]; [7] 1% | [3]; [8] -1% | [3]; at 50.0 µM 39.9% | [4]; [7] -2% | [4]; [8] -3% | [4]; at 50.0 µM 19.1% | [5]; [7] -1% | [5]; [8] -6% | [5]; at 50.0 µM 33% | [6]; [7] -1% | [6]; [8] -1% | [6]; at 50.0 µM 40%

COc1ccc([As]=[As]c2ccc(OC)cc2)cc1 (configuration not stated)
active: [1]; [8] 97% | [1]; at 50.0 µM 99.3% | [2]; [8] 97% | [2]; at 50.0 µM 99.3% | [3]; [8] 99% | [3]; at 50.0 µM 99.2% | [4]; [8] 94% | [4]; at 50.0 µM 99.2% | [5]; [8] 98% | [5]; at 50.0 µM 99.2% | [6]; [8] 99% | [6]; at 50.0 µM 99.1%
inactive: [1]; [7] -23% | [2]; [7] 5% | [3]; [7] -18% | [4]; [7] -25% | [5]; [7] -12% | [6]; [7] -9%
